Results: PubChem BioAssay (NCATS)
Inconclusive results are not listed. The source made the active and inactive calls. The call rests on the fitted dose curve; in most records, active means well fitted inhibition curve with a large enough effect; inconclusive means small, poorly fitted or top-dose-only effect; inactive means flat fitted curve, though single readings scatter.

Test system: KB-3-1
Assay: Cytotoxic Profiling of Annotated Libraries Using Quantitative High-Throughput Screening (AID 1296008); further: nearly all actives have a fitted effect of over 60% in size
Conditions: Five cell lines viability, CellTiter-Glo ATP luminescence, 48-72 h; max response: active compounds read low
Outline: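 Cells exposed to compounds for 48 or 72 hr at 37 degrees Celsius. Viability read as ATP-coupled luminescence with CellTiter-Glo after 10 min at room temperature.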
On the % scale 0 is the no-effect control and ±100 the full control effect; potency means the concentration at half of the fitted maximal effect.

Compound | max response | Potency
CNCC(=O)N[C@@H](CCCN=C(N)N)C(=O)N[C@H](C(=O)N[C@@H](Cc1ccc(O)cc1)C(=O)N[C@H](C(=O)N[C@@H](Cc1cnc[nH]1)C(=O)N1CCC[C@H]1C(=O)N[C@@H](C)C(=O)O)C(C)C)C(C)C | 1.41% (inactive) | –
CNC(=O)C[C@@H](N)C(=O)N[C@@H](C(=O)N[C@@H]1C(=O)N2[C@@H]1SC(C)(C)[C@@H]2C(=O)O)c1ccc(O)cc1 | -18.5% (inactive) | –
COC(=O)[C@@H](N)CS | -3.99% (inactive) | –
C=CC[C@@H]1/C=C(\C)C[C@H](C)C[C@H](OC)[C@H]2O[C@@](O)(C(=O)C(=O)N3CCCC[C@H]3C(=O)O[C@H](/C(C)=C/[C@@H]3CC[C@@H](O)[C@H](OC)C3)[C@H](C)[C@@H](O)CC1=O)[C@H](C)C[C@@H]2OC | 2.3% (inactive) | –
OB(O)O | -9% (inactive) | –
CC(C)OC(=O)Nc1ccc2nc(-c3cscn3)[nH]c2c1 | – | 5.8 µM (active)
